In the library only some 4.2% were active in any assay of this set; here they are far more common.
PLK1 PBD inh – qHTS for Inhibitors of PLK1-PDB (polo-like kinase 1 - polo-box domain): Primary Screen; AID 720504, 2013; Serine/threonine-protein kinase PLK1 (Homo sapiens), P53350; Plk1 PBD binding of FITC phosphopeptide, fluorescence polarization; 2.8% of 360,000 active; Potency, µM, for the others: max response, negative = inhibition, usual class: inhibitors; note: series mostly up to about 57 µM; nearly all actives have a fitted effect of over 65% in size
Sfp PPTase inh – qHTS Assay for Inhibitors of Bacillus subtilis Sfp phosphopantetheinyl transferase (PPTase); AID 1490, 2009; 3.5% of 310,000 active; 4'-phosphopantetheinyl transferase ffp (Bacillus subtilis), Q9F4F7; Potency, µM, inactives show largest response in the series, negative = inhibition, hits mostly inhibitors; Biochemical Sfp PPTase activity, qHTS;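 note: the enzyme is Sfp with the accession as filed and its product quenches rhodamine fluorescence; 0% = enzyme reaction without inhibitor and -100% = no enzyme wells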
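After 15 min at room temperature with compound, 15 nM Sfp received 5 uM rhodamine-CoA plus 12.5 uM BHQ-2-ybbR (50 mM Hepes pH 7.6, 10 mM MgCl2). Rate came from the fluorescence difference over 30 min, ex 525/em 598 nm.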
VDR inhibitor – Inhibitors of the vitamin D receptor (VDR): qHTS | Vitamin D3 receptor (Homo sapiens), P11473 | VDR-SRC2-3 peptide fluorescence polarization, 2 h | Potency, µM, for the others: max response, negative = inhibition, usual class: inhibitors | 0.93% of 400,000 active | AID 504847, 2011
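Inhibition of the VDR/SRC2-3 peptide interaction is quantified by fluorescence polarization. Compounds (23 nl, pintool) incubate with the reagents for 2 hours at ambient room temperature.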
ALOX12 inh – Primary qHTS assay for inhibitors of human arachidonate 12S-lipoxygenase (ALOX12): Round 2; purified 12hLO, xylenol orange hydroperoxide absorbance; Potency, µM (series often up to 108 µM), for the others: at the highest dose activity change, negative = inhibition, most hits filed as inhibitors; 1.1% of 580,000 active; AID 1671190, 2021
Target sequence (P18054 whole entry, looked up): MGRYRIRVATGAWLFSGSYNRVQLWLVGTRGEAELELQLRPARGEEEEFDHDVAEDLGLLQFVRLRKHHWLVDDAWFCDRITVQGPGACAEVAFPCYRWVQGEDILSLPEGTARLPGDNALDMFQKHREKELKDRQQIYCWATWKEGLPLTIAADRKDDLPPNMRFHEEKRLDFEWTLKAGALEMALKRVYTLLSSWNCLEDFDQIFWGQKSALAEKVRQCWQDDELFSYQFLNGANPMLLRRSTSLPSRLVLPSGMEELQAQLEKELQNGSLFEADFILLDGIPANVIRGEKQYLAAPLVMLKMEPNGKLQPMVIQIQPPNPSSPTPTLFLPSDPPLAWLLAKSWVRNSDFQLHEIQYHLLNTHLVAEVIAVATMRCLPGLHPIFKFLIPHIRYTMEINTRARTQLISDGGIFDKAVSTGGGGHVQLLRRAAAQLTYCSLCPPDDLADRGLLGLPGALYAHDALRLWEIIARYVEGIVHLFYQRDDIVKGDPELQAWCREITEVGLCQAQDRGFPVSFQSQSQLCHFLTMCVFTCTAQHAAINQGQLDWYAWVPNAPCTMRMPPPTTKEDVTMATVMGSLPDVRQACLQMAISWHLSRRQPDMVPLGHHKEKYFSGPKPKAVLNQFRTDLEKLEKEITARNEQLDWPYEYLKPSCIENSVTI
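Purified human 12hLO (150 nM final) in 25 mM Hepes, 0.01% Triton X-100, pH 7.0 was preincubated 15 min at room temperature with compound. Then 40 uM arachidonic acid was added, 30 min. Hydroperoxide was read by Fe-XO absorbance ratio 573/405 nm.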
Starred values were filed as active, the others as inactive; ! = not active in a repeat; [ ] = remark or other dose. Calls come from the whole dose curve; as a rule, active = well fitted curve in the direction sought with a large enough effect; inconclusive = small, poorly fitted or top-dose-only effect, or another doubt; inactive = no such curve, though single readings can be large; an effect the other way counts as inactive or inconclusive. Unless noted, % is set by controls: 0 for no effect and ±100 for the full control effect; potency is the fitted concentration of half-maximal effect.

CCO/C=C1/C(=O)N(Cc2ccccc2)C(=O)c2ccccc21 was read as PLK1 PBD inh inconclusive, Sfp PPTase inh 31%, VDR inhibitor -32% and ALOX12 inh -24%.
Screening COc1ccc(-c2cc(-c3ccccc3)c(C#N)c(SCC(O)CS(=O)(=O)Cc3ccc(Cl)cc3)n2)cc1 (configuration not stated) returned VDR inhibitor 3% and ALOX12 inh -15%.
For CCCCC/C=C\C/C=C\C/C=C\CCCCC(=O)O the results were PLK1 PBD inh inconclusive, Sfp PPTase inh 0%, VDR inhibitor 40µM*! and ALOX12 inh inconclusive.
For CC1(c2ccccc2)N(Cc2ccccc2C#N)C(=O)OC12CCN(Cc1c[nH]c3ccccc13)CC2 (configuration not stated) the results were ALOX12 inh 32µM*.
Screening Cc1c(N)c(C(C)(C)C)cc(C(C)(C)C)c1[N+](=O)[O-] returned PLK1 PBD inh -4%, Sfp PPTase inh 9%, VDR inhibitor -5% and ALOX12 inh -7%.
`CCn1c(SCC(=O)NC2CC2)nc2ccccc21` gave PLK1 PBD inh -6% and ALOX12 inh 2%.
Screening NC(=O)c1ccc2c(=O)n3c(-c4cc(Cl)c(N)c(Cl)c4)csc3nc2c1 returned PLK1 PBD inh -22%, Sfp PPTase inh -14%, VDR inhibitor -18% and ALOX12 inh -29%.
`C=CCn1c(C)cc(-c2csc(NCC)n2)c1C` gave PLK1 PBD inh inconclusive, Sfp PPTase inh inconclusive, VDR inhibitor 108% and ALOX12 inh -28%.
For COC(=O)c1ccc(CSc2ccc3nnc(-c4cccc(F)c4)n3n2)o1 the results were PLK1 PBD inh inconclusive, Sfp PPTase inh 50µM*, VDR inhibitor -29% and ALOX12 inh 28µM*.
CCCN1C2=C(C(=O)CC(C)(C)C2)C(c2ccc(F)cc2)C2=C1c1ccccc1C2=O (configuration not stated) was read as PLK1 PBD inh 12µM*, Sfp PPTase inh 6%, VDR inhibitor -14% and ALOX12 inh -4%.
For Cc1cc(S(=O)(=O)ON2C(=O)c3ccccc3C2=O)ccc1F the results were PLK1 PBD inh 6.7µM*, Sfp PPTase inh 11µM*, VDR inhibitor 32µM* and ALOX12 inh inconclusive.
Screening O=C(/C=C/c1ccc(-c2ccccc2Br)o1)c1ccccc1 returned ALOX12 inh -45%.
Screening OCC1(Cc2ccc(Cl)cc2)CCN(CCCc2ccccc2)CC1 returned PLK1 PBD inh -12%, Sfp PPTase inh 11%, VDR inhibitor 12% and ALOX12 inh 3.2µM*.
`O=C(COc1cc2oc(=O)c3c(c2cc1Cl)CCC3)Nc1ccccn1` gave PLK1 PBD inh -15%, Sfp PPTase inh -4%, VDR inhibitor -6% and ALOX12 inh 1%.
CC1CC(NC(=O)c2c(O)nc3sccn3c2=O)CC(C)(C)C1 (configuration not stated) was read as PLK1 PBD inh -4%, VDR inhibitor -11% and ALOX12 inh -15%.
Screening CO[C@@H]1COC(=O)C/C=C\[C@@H](C)[C@H](OC)COC(=O)C/C=C\[C@H]1C returned Sfp PPTase inh 11%.
COc1cc(NC(=O)c2nc3ccccc3nc2N2CCCCC2)cc(OC)c1 was read as ALOX12 inh -4%.
For Cc1ccc(C(=O)O)cc1NC(=S)NC(=O)c1ccc(-c2ccc(Cl)cc2)o1 the results were PLK1 PBD inh inconclusive, Sfp PPTase inh 50µM*, VDR inhibitor -12% and ALOX12 inh 2µM*.
For FC(F)(F)c1ccccc1Cc1c(-c2ccco2)nc2ccc(Br)cn12 the results were PLK1 PBD inh 27µM* and ALOX12 inh 35µM*.
`COc1cccc(/C=N/Nc2nn3cnnc3c3ccccc23)c1` gave PLK1 PBD inh 1%, Sfp PPTase inh 56µM*, VDR inhibitor -7% and ALOX12 inh 156%[57.4 µM].
Screening CCOc1ccc2nc(N/C(N)=N/C(=S)Nc3cccc(OC)c3)nc(C)c2c1 returned PLK1 PBD inh -8%, Sfp PPTase inh 17%, VDR inhibitor -9% and ALOX12 inh 34%.
`CCOC(=O)c1[nH]c(=S)n(-c2ccccc2)c1C(=O)OCC` gave PLK1 PBD inh -5% and ALOX12 inh 7.1µM*.
For COC(=O)c1ccccc1NC(=O)CSc1n[nH]c(-c2cccnc2)n1 the results were PLK1 PBD inh 21µM*, Sfp PPTase inh 19%, VDR inhibitor -16% and ALOX12 inh -5%.
COc1ccc(NC(=O)c2cc(-c3ccc[nH]3)n[nH]2)cc1F was read as ALOX12 inh -15%.
